Assay results from PubChem BioAssay (NCATS).
Records with an inconclusive call do not appear. Calls of active or inactive are those of the source. The call rests on the fitted dose curve; in most records, active means well fitted activation curve with a large enough effect; inconclusive means small, poorly fitted or top-dose-only effect; inactive means no such curve, though single readings can be large or run the other way.

assay: Validation screen for small molecules that induce genotoxicity in human embryonic kidney (HEK293T) cells expressing luciferase-tagged ELG1 (AID 493106); conditions: luminescence; series mostly up to 46.1 µM; activity change, positive = ELG1 induction: at the top concentration; on activity change, positive = ELG1 induction: 0% is about no effect
From the text: NIH Molecular Libraries Probe Production Network [MLPCN]
NIH Chemical Genomics Center [NCGC]
Assay Provider: Kyungjae Myung, NHGRI, NIH
Keywords: MLPCN, qHTS, NCGC, genotoxicity, cancer
Cancer cells divide rapidly compared to normal cells in the body. During cell division, cancer cells need to duplicate their genome by DNA replication. The failure of genome duplication leads to cancer cells' death. Therefore, inhibitors of DNA replication could specifically kill cancer cells. Based on this concept, many chemotherapeutic agents were developed and have been used to treat cancer patients. However, there are a limited number of agents available in the clinical setting, and some of those that do exist have low efficacy and severe side effects. Therefore, if we can find the compounds that effectively block DNA replication either by directly damaging DNA or by inhibiting other cellular mechanisms, the options for cancer treatment will be broadened. With this in mind, we developed a quantitative high-throughput ELG1-luciferase reporter gene assay. Since the level of human ELG1 protein is enhanced in response to genetic stresses, increases in luciferase activity can be used to identify compounds that cause genetic stress.
For genotoxicity screening, 2,000 cells in 5 uL/well were dispensed into white, solid-bottom 1536-well plates using a solenoid-based dispenser. Following transfer of 23 nL compound or DMSO vehicle by a pin tool, the plates were incubated 16 hr at 37 °C and 5% CO2. 5 ul ONE-Glo (Promega) was then added to each plate and following a 30 min incubation at room temperature, luciferase activity was quantified on a ViewLux CCD-based plate reader.
Potency means the concentration at half of the fitted maximal effect.

SMILES	activity change, positive = ELG1 induction	Potency
c1cnc(N2CCN(Cc3ccc4c(c3)OCO4)CC2)nc1	-9.12% (inactive)	–
CC(=O)OCC1=C(C(=O)O)N2C(=O)[C@@H](NC(=O)Cc3cccs3)[C@H]2SC1	-4.75% (inactive)	–
COC(=O)C1=C(C)NC(C)=C(C(=O)OC(C)(C)CN(C)CCC(c2ccccc2)c2ccccc2)C1c1cccc([N+](=O)[O-])c1 (stereo not given)	-17.1% (inactive)	–
CCN1CCc2nc(N)oc2CC1	-5.21% (inactive)	–
c1cc(CN2CCCCC2)cc(OCCCNc2nc3ccccc3s2)c1	-14.6% (inactive)	–
NC(N)=N/N=C/c1c(Cl)cccc1Cl	-8.91% (inactive)	–
CC(C)[N+](C)(CCOC(=O)C1c2ccccc2Oc2ccccc21)C(C)C	-6.59% (inactive)	–
COc1cc(C(=O)OCCCN2CCCN(CCCOC(=O)c3cc(OC)c(OC)c(OC)c3)CC2)cc(OC)c1OC	–	16.4 µM (active)
OCCN1CCN(CCCN2c3ccccc3C=Cc3ccccc32)CC1	-5.12% (inactive)	–
COCCc1ccc(OCC(O)CNC(C)C)cc1 (stereo not given)	-7.94% (inactive)	–
CN(C)CC/C=C1\c2ccccc2COc2ccccc21	-8.1% (inactive)	–
CCCC(C(=O)OCCN(CC)CC)(c1ccccc1)c1ccccc1	-15.8% (inactive)	–
CC(=O)[C@@]1(O)CC[C@H]2[C@@H]3CCC4=CC(=O)CC[C@]4(C)[C@H]3CC[C@@]21C	-11.2% (inactive)	–
CCN(CC)CCNC(=O)c1ccc(NC(C)=O)cc1	-5.48% (inactive)	–
CCOC(=O)C1=C(C)NC(C)=C(C(=O)OC)C1c1cccc(Cl)c1Cl (stereo not given)	-14.1% (inactive)	–
CN(C)CCCN1c2ccccc2Sc2ccc(C(F)(F)F)cc21	-14.1% (inactive)	–
CC(C)(Oc1ccc(CCNC(=O)c2ccc(Cl)cc2)cc1)C(=O)O	-5.72% (inactive)	–
Fc1ccc(C(c2ccc(F)cc2)N2CCN(C/C=C/c3ccccc3)CC2)cc1	-15% (inactive)	–
C[C@]12CC[C@@H]3c4ccc(O)cc4C[C@@H](CCCCCCCCCS(=O)CCCC(F)(F)C(F)(F)F)[C@H]3[C@@H]1CC[C@@H]2O (stereo not given in full)	-11.7% (inactive)	–
NC(=O)c1cn(Cc2c(F)cccc2F)nn1	-5.87% (inactive)	–

SMILES	activity change, positive = ELG1 induction	Potency
COC(=O)[C@H]1[C@H]2C[C@@H]3c4[nH]c5cc(OC)ccc5c4CCN3C[C@H]2C[C@@H](OC(=O)c2cc(OC)c(OC)c(OC)c2)[C@@H]1OC	-11.3% (inactive)	–
CCOC(=O)c1cnc2c(cnn2CC)c1NN=C(C)C	-5.42% (inactive)	–
NC(Cc1ccc(Cl)cc1)C(=O)O (stereo not given)	-3.46% (inactive)	–
CSc1ccc(C(=O)c2[nH]c(=O)[nH]c2C)cc1	1.62% (inactive)	–
CNCCC(Oc1ccccc1OC)c1ccccc1 (stereo not given)	-8.64% (inactive)	–
CCc1c(C)[nH]c2c1C(=O)C(CN1CCOCC1)CC2 (stereo not given)	-5.66% (inactive)	–
COc1cc2c(cc1OC)-c1cc(=Nc3c(C)cc(C)cc3C)n(C)c(=O)n1CC2	-13.6% (inactive)	–
CC(=O)OC(C)C[N+](C)(C)C (stereo not given)	-4.94% (inactive)	–
CCCCNC(=O)NS(=O)(=O)c1ccc(C)cc1	-5.18% (inactive)	–
CCC(=O)c1ccc2c(c1)N(CCCN(C)C)c1ccccc1S2	-3.34% (inactive)	–
CCN(Cc1ccncc1)C(=O)C(CO)c1ccccc1 (stereo not given)	-3.31% (inactive)	–
CC(C(=O)O)c1ccc(CC2CCCC2=O)cc1 (stereo not given)	-1.56% (inactive)	–
CN(C)CCN(Cc1cccs1)c1ccccn1	3.34% (inactive)	–
c1ccc2c(c1)CCCC2C1=NCCN1 (stereo not given)	-8.73% (inactive)	–
CN1C[C@H](C(=O)N[C@]2(C)O[C@@]3(O)[C@@H]4CCCN4C(=O)[C@H](Cc4ccccc4)N3C2=O)C[C@@H]2c3cccc4[nH]cc(c34)C[C@H]21	-6.41% (inactive)	–
CC(C)NNC(=O)c1ccncc1	-2.53% (inactive)	–
CCN1CCC[C@H]1CNC(=O)c1c(O)c(Cl)cc(Cl)c1OC	-7.94% (inactive)	–
C[C@@H](O)[C@H]1C(=O)N2C(C(=O)O)=C(SCCN=CN)C[C@H]12	-5.33% (inactive)	–
NC(N)=NC(=O)Cc1c(Cl)cccc1Cl	-10.3% (inactive)	–
O=C1CC2(CCCC2)CC(=O)N1CCCCN1CCN(c2ncccn2)CC1	1.59% (inactive)	–
